# Reference: PubChem BioAssay (Tox21)
# Results filed as inconclusive are left out. Active and inactive are the calls of the source. Unless noted, the call rests on the fitted dose curve; in most records, active means well fitted cell-killing curve with a large enough effect in the repeat runs; inconclusive means weak or mixed curves, or effect the other way; inactive means no such curve, though single readings can be large or run the other way.
# Test: qHTS assay for small molecule agonists of the antioxidant response element (ARE) signaling pathway (AID 743202; active means well fitted activation curve with a large enough effect in the signal ratio in the repeat runs, not every such curve was filed as active; the % refers to the signal ratio)
# Conditions: HepG2 ARE-bla reporter, beta-lactamase FRET, 16 h; series mostly up to 73.3 µM; activation: at the top concentration
# Summary of the method: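 Agonist mode reporter screen: HepG2 cells with ARE-controlled beta-lactamase are incubated with test compounds for 16 h at 37 C, and beta-lactamase activity is measured as fluorescence of cleaved B/G FRET substrate.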
# On the % scale 0 is the no-effect control and ±100 the full control effect; potency means the concentration at half of the fitted maximal effect.
Structure (SMILES),activation,Potency
CC(=O)c1ccc[nH]1,-13.7% (inactive),
COc1ccc(C2C(=O)c3ccccc3C2=O)cc1,8.24% (inactive),
O=C(O)c1cc(Cl)cc(Cl)c1O,-12.9% (inactive),
CCOC(=O)C(C)O (centres undefined),-1.12% [at 94.8 µM] (inactive),
COc1ccc(-c2cc(=S)ss2)cc1,,13.3 µM (active)
O=C(Oc1ccccc1)c1ccc2ccccc2c1O,-2.64% (inactive),
CC12CC3CC(C)(C1)CC(N)(C3)C2,-7.71% (inactive),
CCCCCCCCCCCCCC(=O)OCC(O)CO (centres undefined),-2.58% (inactive),
Cc1ccc(NC(=O)N(C)C)cc1NC(=O)N(C)C,-0.741% (inactive),
O=S(=O)(Cl)c1c(Cl)cccc1Cl,-0.78% (inactive),
COc1ccc(-n2nc(C(F)F)cc2-c2ccc(S(C)=O)cc2)cc1 (centres undefined),-11.1% (inactive),
CC1=CC[C@@H]2C[C@H]1C2(C)C,-11.5% [at 18.1 µM] (inactive),
CC(=O)OC(C)C[N+](C)(C)C (centres undefined),-1.57% (inactive),
FC(F)(F)C(F)(F)C(F)(F)C(F)(F)CCI,-13.4% [at 34.3 µM] (inactive),
CCN(Cc1cccc(S(=O)(=O)O)c1)c1ccc(C(=C2C=CC(=[N+](CC)Cc3cccc(S(=O)(=O)O)c3)C=C2)c2ccc(O)cc2S(=O)(=O)[O-])cc1,-0.991% (inactive),
CC(C)(C(=O)c1cccnc1)c1cccnc1,-4.94% (inactive),
CC(C)C(O)C(C)(C)CO (centres undefined),-3.88% [at 94.8 µM] (inactive),
COc1ccc(C(=O)NCc2ccc(OCCN(C)C)cc2)cc1OC,-6.63% (inactive),
Cc1cc(CCC(=O)OCCOCCOCCOC(=O)CCc2cc(C)c(O)c(C(C)(C)C)c2)cc(C(C)(C)C)c1O,-3.97% (inactive),
CC(CO)(CO)C(=O)O,8.12% [at 94.8 µM] (inactive),
CC(C)OC(=O)c1ccccc1C(=O)OC(C)C,-3.72% (inactive),
COc1cc(NC(C)CCCN)c2ncccc2c1 (centres undefined),-9.2% (inactive),

# Test: qHTS assay for small molecule agonists of the antioxidant response element (ARE) signaling pathway - cell viability counter screen (AID 743203; calls by dose curve; further: nearly all actives have a fitted effect of over 55% in size)
# Conditions: ARE-bla HepG2 viability, CellTiter-Glo luminescence, 16 h; series mostly up to 73.3 µM; viability change, negative = cytotoxic: at the top concentration
# Summary of the method: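 Cells (ARE-bla HepG2, 2,000/well) receive DMSO-dissolved compounds after a 5 hrs rest. Plates incubate 16 hrs at 37C/5% CO2. CellTiter-Glo luminescence is then recorded after 30 min at room temperature.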
Structure (SMILES),"viability change, negative = cytotoxic",Potency
CC(=O)c1ccc[nH]1,-2.86% (inactive),
CCO[Si](C)(CCCOCC1CO1)OCC (centres undefined),13.7% (inactive),
O=C(O)c1cc(Cl)cc(Cl)c1O,-12.4% (inactive),
CCOC(=O)C(C)O (centres undefined),-2.83% [at 94.8 µM] (inactive),
O=C(c1ccccc1)c1ccc(O)cc1,7.27% [at 94.8 µM] (inactive),
O=C(Oc1ccccc1)c1ccc2ccccc2c1O,-11% (inactive),
CCCOC(=O)c1c(Cl)c(Cl)c(Cl)c(Cl)c1C(=O)OCCC,6.73% (inactive),
NC(=O)c1ccccc1[N+](=O)[O-],6.97% [at 94.8 µM] (inactive),
CC/C=C\C/C=C\C/C=C\CCCCCCCC(=O)OCC,-11.3% [at 94.8 µM] (inactive),
O=S(=O)(Cl)c1c(Cl)cccc1Cl,-5.04% (inactive),
CCOC(=O)c1c(N)sc2c1CCN(Cc1ccccc1)C2,-1.11% (inactive),
COc1ccc(-n2nc(C(F)F)cc2-c2ccc(S(C)=O)cc2)cc1 (centres undefined),10.4% (inactive),
CCOC(=O)c1ccc(NC(=O)CN2CCCCC2)cc1,-7.84% (inactive),
CC(=O)OC(C)C[N+](C)(C)C (centres undefined),-0.739% (inactive),
Cc1cc(CCC(=O)OCCOCCOCCOC(=O)CCc2cc(C)c(O)c(C(C)(C)C)c2)cc(C(C)(C)C)c1O,1.53% (inactive),
CC(CO)(CO)C(=O)O,7.67% [at 94.8 µM] (inactive),
COC(=O)C1=C(C)NC(C)=C(C(=O)OC(C)(C)CN(C)CCC(c2ccccc2)c2ccccc2)C1c1cccc([N+](=O)[O-])c1 (centres undefined),-16.1% (inactive),
CC1C(C)(C)C2=C(C(=O)CCC2)C1(C)C (centres undefined),-0.649% (inactive),
CCCCCCCCCCCCCOS(=O)(=O)O,,61.1 µM (active)
CC(CCc1ccc(O)cc1)NCCc1ccc(O)c(O)c1 (centres undefined),-0.592% (inactive),
COc1cc(NC(C)CCCN)c2ncccc2c1 (centres undefined),-0.897% (inactive),
CCN(CC)CCOc1ccccc1C(=O)CCc1ccccc1,-5.67% (inactive),

# Test: qHTS assay for small molecule activators of the heat shock response signaling pathway - cell viability counter screen (AID 743209); further: nearly all actives have a fitted effect of over 50% in size
# Conditions: HSE-bla HeLa viability, CellTiter-Glo luminescence, 5 h; series mostly up to 62.6 µM; activity change, negative = cytotoxicity: at the top concentration
# Summary of the method: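 Quantitative HTS format, Tox21 10K library. HeLa cells carrying an HSE-driven beta-lactamase reporter were treated 5 h at 37 C, then assessed for viability by CellTiter-Glo luminescence.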
Structure (SMILES),"activity change, negative = cytotoxicity",Potency
CC(=O)c1ccc[nH]1,4.31% (inactive),
CCO[Si](C)(CCCOCC1CO1)OCC (centres undefined),-8.46% (inactive),
COc1ccc(C2C(=O)c3ccccc3C2=O)cc1,-18.2% (inactive),
O=C(O)c1cc(Cl)cc(Cl)c1O,-4.52% (inactive),
CCOC(=O)C(C)O (centres undefined),26.5% [at 81.1 µM] (inactive),
COc1ccc(-c2cc(=S)ss2)cc1,1.97% (inactive),
O=C(c1ccccc1)c1ccc(O)cc1,5.58% [at 81.1 µM] (inactive),
O=C(Oc1ccccc1)c1ccc2ccccc2c1O,-1.58% (inactive),
CC12CC3CC(C)(C1)CC(N)(C3)C2,3.34% (inactive),
CCCOC(=O)c1c(Cl)c(Cl)c(Cl)c(Cl)c1C(=O)OCCC,2.15% (inactive),
NC(=O)c1ccccc1[N+](=O)[O-],3.83% [at 81.1 µM] (inactive),
CCCCCCCCCCCCCC(=O)OCC(O)CO (centres undefined),-8.58% (inactive),
Cc1ccc(NC(=O)N(C)C)cc1NC(=O)N(C)C,8.65% (inactive),
CNS(=O)(=O)c1cc(C(=O)N2CCC(CCN3C4CCC3CC(n3c(C)nc5ccccc53)C4)(c3cccc(F)c3)CC2)c(Cl)cc1F (centres undefined),-3.7% (inactive),
CC/C=C\C/C=C\C/C=C\CCCCCCCC(=O)OCC,-9.18% [at 81.1 µM] (inactive),
CO[C@@H]1[C@@H](OC)[C@H](C)[C@@](O)(CC(=O)O)O[C@H]1[C@H](C)[C@H]1O[C@@]2(CC[C@@](C)([C@H]3CC[C@@](C)([C@@H]4O[C@@H]([C@H]5O[C@](C)(O)[C@H](C)C[C@@H]5C)C[C@@H]4OC4C[C@H](OC)[C@@H](OC)[C@H](C)O4)O3)O2)C[C@H](O)[C@H]1C (some centres undefined),,11.9 µM (active)
O=S(=O)(Cl)c1c(Cl)cccc1Cl,5.21% (inactive),
CCOC(=O)c1c(N)sc2c1CCN(Cc1ccccc1)C2,-3.24% (inactive),

Structure (SMILES),"activity change, negative = cytotoxicity",Potency
COc1ccc(-n2nc(C(F)F)cc2-c2ccc(S(C)=O)cc2)cc1 (centres undefined),-7.36% (inactive),
CCOC(=O)c1ccc(NC(=O)CN2CCCCC2)cc1,-7.03% (inactive),
CC1=CC[C@@H]2C[C@H]1C2(C)C,-3.23% [at 13.2 µM] (inactive),
O=[N+]([O-])C1(Br)COCOC1,,49 µM (active)
CC(=O)OC(C)C[N+](C)(C)C (centres undefined),1.16% (inactive),
FC(F)(F)C(F)(F)C(F)(F)C(F)(F)CCI,-0.807% [at 29.1 µM] (inactive),
CC(C)(C(=O)c1cccnc1)c1cccnc1,-1.89% (inactive),
COc1cc(OC)c2ccc(=O)oc2c1,-9.04% (inactive),
CC(C)C(O)C(C)(C)CO (centres undefined),0.872% [at 81.1 µM] (inactive),
COc1ccc(C(=O)NCc2ccc(OCCN(C)C)cc2)cc1OC,-3.56% (inactive),
Cc1cc(CCC(=O)OCCOCCOCCOC(=O)CCc2cc(C)c(O)c(C(C)(C)C)c2)cc(C(C)(C)C)c1O,1.39% (inactive),
CC(C)OC(=O)c1ccccc1C(=O)OC(C)C,-17.7% (inactive),
COC(=O)C1=C(C)NC(C)=C(C(=O)OC(C)(C)CN(C)CCC(c2ccccc2)c2ccccc2)C1c1cccc([N+](=O)[O-])c1 (centres undefined),-8.84% (inactive),
CC1C(C)(C)C2=C(C(=O)CCC2)C1(C)C (centres undefined),1.79% (inactive),
CCCCCCCCCCCCCOS(=O)(=O)O,-18.6% (inactive),
COc1cc(NC(C)CCCN)c2ncccc2c1 (centres undefined),5.81% (inactive),
CCN(CC)CCOc1ccccc1C(=O)CCc1ccccc1,-20.6% (inactive),
